According to the supplement of paper PMC10849652:
Targets with a hit are over-represented here; the source holds about 8,800 in all. About 0.5% of all pairs of compound and target were hits. A number with no mark means an inactive call.

Key:
Assay in all cases: log2 fold change, soluble protein after heating vs DMSO (PISA); higher = thermal stabilisation; K562 lysate, 10 uM; active = over 0.2 and 3.5 SD of the protein, either way, in both replicates (recomputed)
alvocidib = compound: CN1CC[C@H](c2c(O)cc(O)c3c(=O)cc(-c4ccccc4Cl)oc23)[C@H](O)C1 [alvocidib]
Method in brief: (§1)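 K562 pellets were dounce-homogenised in PBS pH 7.4 with 1 mM MgCl2, and the crude extract at 1 mg/mL protein was treated with 10 μM compound for 30 min. Aliquots were heated for 3 min across 48°C-58°C, pooled, and brought to 0.5% NP-40 at 4°C; soluble protein was the supernatant after 21,000xg for 90 min. Soluble protein was quantified by TMTpro 16plex LC-MS/MS with channel sums equalised, and reported as log2 fold change in thermal stability against DMSO controls, with values from duplicates.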

Tubastatin A = compound: CN1CCc2c(c3ccccc3n2Cc2ccc(C(=O)NO)cc2)C1 [Tubastatin A]
Method in brief: as §1

[1] = compound: CNC(=O)C1=CC=CC=C1NC2=NC(=NC=C2Cl)NC3=C(C=C(C=C3)N4CCOCC4)OC
Method in brief: as §1

defactinib = compound: CNC(=O)c1ccc(Nc2ncc(C(F)(F)F)c(NCc3nccnc3N(C)S(C)(=O)=O)n2)cc1 [defactinib]
Method in brief: as §1

[2] = compound: CNc1nc(-c2ccc3c(N)n[nH]c3c2)cc(N2C[C@@H](C(=O)NC3CCCCC3)CC[C@H]2C)n1
Method in brief: as §1

encorafenib = compound: COC(=O)N[C@@H](C)CNc1nccc(-c2cn(C(C)C)nc2-c2cc(Cl)cc(NS(C)(=O)=O)c2F)n1 [encorafenib]
Method in brief: as §1

[3] = compound: COC(=O)[C@H](CCSC)NC(=O)C1=C(C=C(C=C1)NC[C@H](CS)N)C2=CC=CC=C2
Method in brief: as §1

alisertib = compound: COc1cc(Nc2ncc3c(n2)-c2ccc(Cl)cc2C(c2c(F)cccc2OC)=NC3)ccc1C(=O)O [alisertib]
Method in brief: as §1

[4] = compound: COc1cc2nc(-c3cc(F)ccc3O)nc(N[C@@H]3CNC[C@H]3C(C)(C)O)c2cc1OC
Method in brief: as §1

gefitinib = compound: COc1cc2ncnc(Nc3ccc(F)c(Cl)c3)c2cc1OCCCN1CCOCC1 [gefitinib]
Method in brief: as §1

lapatinib = compound: CS(=O)(=O)CCNCc1ccc(-c2ccc3ncnc(Nc4ccc(OCc5cccc(F)c5)c(Cl)c4)c3c2)o1 [lapatinib]
Method in brief: as §1

pictilisib = compound: CS(=O)(=O)N1CCN(Cc2cc3nc(-c4cccc5[nH]ncc45)nc(N4CCOCC4)c3s2)CC1 [pictilisib]
Method in brief: as §1

crizotinib = compound: C[C@@H](Oc1cc(-c2cnn(C3CCNCC3)c2)cnc1N)c1c(Cl)ccc(F)c1Cl [crizotinib]
Method in brief: as §1

[5] = compound: C[C@H](C1=CC=C(C=C1)C(=O)NC2=C3C=CNC3=NC=C2)N
Method in brief: as §1

duvelisib = compound: C[C@H](Nc1ncnc2nc[nH]c12)c1cc2cccc(Cl)c2c(=O)n1-c1ccccc1 [duvelisib]
Method in brief: as §1

gandotinib = compound: Cc1cc(Nc2cc(CN3CCOCC3)c3nc(C)c(Cc4ccc(Cl)cc4F)n3n2)n[nH]1 [gandotinib]
Method in brief: as §1

tozasertib = compound: Cc1cc(Nc2cc(N3CCN(C)CC3)nc(Sc3ccc(NC(=O)C4CC4)cc3)n2)n[nH]1 [tozasertib]
Method in brief: as §1

doramapimod = compound: Cc1ccc(-n2nc(C(C)(C)C)cc2NC(=O)Nc2ccc(OCCN3CCOCC3)c3ccccc23)cc1 [doramapimod]
Method in brief: as §1

bafetinib = compound: Cc1ccc(NC(=O)c2ccc(CN3CC[C@H](N(C)C)C3)c(C(F)(F)F)c2)cc1Nc1nccc(-c2cncnc2)n1 [bafetinib]
Method in brief: as §1

[6] = compound: Cc1cccc(CC(=O)N2CCc3c2ccc(-c2cn(C)c4ncnc(N)c24)c3F)n1
Method in brief: as §1

UniProt Q12904, sequence (Q12904 whole entry, looked up): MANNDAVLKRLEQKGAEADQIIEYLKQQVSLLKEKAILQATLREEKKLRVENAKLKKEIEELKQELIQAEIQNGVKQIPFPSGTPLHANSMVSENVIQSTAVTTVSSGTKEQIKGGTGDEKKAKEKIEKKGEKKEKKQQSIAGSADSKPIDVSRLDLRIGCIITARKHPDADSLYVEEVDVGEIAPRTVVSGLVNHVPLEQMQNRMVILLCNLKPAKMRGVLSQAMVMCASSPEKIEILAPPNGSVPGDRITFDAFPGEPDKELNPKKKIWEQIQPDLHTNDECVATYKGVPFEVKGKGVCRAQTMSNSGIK
UniProt P51825, sequence (P51825 whole entry, looked up): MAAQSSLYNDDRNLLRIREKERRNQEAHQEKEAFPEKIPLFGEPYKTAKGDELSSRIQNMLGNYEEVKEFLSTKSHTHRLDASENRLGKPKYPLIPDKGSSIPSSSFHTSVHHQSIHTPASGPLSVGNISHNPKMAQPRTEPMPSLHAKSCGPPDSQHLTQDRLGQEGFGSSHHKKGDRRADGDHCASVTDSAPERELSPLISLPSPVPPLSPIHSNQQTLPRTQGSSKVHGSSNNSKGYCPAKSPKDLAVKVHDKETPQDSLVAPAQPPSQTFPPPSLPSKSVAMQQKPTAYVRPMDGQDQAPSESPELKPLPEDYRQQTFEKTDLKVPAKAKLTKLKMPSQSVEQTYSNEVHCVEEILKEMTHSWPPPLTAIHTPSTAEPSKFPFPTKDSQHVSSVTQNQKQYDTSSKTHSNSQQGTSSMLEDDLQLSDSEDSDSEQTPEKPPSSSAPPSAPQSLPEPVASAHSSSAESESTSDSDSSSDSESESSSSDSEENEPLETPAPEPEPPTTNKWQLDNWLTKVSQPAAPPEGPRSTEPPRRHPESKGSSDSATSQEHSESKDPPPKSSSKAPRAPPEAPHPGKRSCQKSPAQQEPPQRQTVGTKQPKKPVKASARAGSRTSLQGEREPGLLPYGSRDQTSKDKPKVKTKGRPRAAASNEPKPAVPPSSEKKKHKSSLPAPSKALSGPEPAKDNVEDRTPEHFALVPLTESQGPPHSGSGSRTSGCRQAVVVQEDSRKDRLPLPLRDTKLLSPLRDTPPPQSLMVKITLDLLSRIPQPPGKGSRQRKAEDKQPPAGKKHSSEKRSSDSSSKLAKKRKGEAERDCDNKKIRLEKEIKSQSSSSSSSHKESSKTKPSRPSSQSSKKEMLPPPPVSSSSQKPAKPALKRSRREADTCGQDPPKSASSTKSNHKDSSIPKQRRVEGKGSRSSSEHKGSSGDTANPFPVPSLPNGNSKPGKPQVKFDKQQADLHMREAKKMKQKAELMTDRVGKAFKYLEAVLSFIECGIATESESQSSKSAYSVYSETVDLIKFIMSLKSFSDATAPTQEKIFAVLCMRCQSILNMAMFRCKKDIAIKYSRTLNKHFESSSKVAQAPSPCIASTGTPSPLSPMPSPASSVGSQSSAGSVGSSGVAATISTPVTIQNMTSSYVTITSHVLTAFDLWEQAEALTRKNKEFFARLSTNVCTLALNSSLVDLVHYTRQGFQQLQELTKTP
UniProt Q02252, sequence (Q02252 whole entry, looked up): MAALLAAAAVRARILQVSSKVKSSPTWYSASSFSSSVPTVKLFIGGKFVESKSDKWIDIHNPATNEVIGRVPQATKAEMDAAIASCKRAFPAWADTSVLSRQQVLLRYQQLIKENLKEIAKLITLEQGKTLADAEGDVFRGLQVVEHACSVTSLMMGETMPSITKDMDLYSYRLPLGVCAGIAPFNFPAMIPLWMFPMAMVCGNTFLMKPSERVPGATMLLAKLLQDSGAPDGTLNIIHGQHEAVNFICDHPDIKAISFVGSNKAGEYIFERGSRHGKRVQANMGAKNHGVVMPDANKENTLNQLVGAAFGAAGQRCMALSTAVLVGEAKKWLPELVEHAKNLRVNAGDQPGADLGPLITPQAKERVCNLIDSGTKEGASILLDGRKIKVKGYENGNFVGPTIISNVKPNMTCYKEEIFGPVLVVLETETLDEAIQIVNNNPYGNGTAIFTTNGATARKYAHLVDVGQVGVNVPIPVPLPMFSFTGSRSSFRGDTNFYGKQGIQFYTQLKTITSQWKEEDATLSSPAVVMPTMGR
UniProt Q9UH62, sequence (Q9UH62 whole entry, looked up): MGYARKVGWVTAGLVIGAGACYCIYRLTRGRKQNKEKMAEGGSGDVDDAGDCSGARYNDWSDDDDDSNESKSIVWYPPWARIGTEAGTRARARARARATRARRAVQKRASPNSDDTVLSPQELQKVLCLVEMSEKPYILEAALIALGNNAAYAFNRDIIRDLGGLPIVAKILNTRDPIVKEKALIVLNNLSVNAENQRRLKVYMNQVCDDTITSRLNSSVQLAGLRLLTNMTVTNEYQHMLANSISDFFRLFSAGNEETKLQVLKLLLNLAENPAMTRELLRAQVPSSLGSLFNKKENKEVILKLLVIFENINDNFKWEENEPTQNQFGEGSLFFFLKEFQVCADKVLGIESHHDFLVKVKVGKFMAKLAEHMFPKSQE
UniProt Q12797, sequence (Q12797 whole entry, looked up): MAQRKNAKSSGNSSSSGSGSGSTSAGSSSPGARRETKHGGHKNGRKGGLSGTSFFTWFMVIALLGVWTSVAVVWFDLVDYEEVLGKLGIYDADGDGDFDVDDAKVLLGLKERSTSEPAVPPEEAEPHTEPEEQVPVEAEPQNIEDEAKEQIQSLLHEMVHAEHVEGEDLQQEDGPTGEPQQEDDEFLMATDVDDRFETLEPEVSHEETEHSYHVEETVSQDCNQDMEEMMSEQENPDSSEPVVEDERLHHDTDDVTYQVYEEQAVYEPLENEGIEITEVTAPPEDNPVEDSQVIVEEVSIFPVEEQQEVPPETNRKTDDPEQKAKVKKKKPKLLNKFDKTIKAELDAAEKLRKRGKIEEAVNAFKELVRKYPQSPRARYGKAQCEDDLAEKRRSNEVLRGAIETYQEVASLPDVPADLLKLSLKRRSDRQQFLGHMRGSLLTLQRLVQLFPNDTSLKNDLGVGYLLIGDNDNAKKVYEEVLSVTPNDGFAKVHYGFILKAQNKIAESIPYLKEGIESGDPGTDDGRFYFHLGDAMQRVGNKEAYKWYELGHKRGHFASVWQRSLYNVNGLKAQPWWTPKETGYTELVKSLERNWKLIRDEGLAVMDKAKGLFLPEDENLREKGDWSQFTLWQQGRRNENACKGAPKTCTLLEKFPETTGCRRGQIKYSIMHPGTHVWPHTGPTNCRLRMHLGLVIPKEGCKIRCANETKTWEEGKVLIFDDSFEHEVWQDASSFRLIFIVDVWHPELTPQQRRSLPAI
UniProt Q9NQW6, sequence (Q9NQW6 whole entry, looked up): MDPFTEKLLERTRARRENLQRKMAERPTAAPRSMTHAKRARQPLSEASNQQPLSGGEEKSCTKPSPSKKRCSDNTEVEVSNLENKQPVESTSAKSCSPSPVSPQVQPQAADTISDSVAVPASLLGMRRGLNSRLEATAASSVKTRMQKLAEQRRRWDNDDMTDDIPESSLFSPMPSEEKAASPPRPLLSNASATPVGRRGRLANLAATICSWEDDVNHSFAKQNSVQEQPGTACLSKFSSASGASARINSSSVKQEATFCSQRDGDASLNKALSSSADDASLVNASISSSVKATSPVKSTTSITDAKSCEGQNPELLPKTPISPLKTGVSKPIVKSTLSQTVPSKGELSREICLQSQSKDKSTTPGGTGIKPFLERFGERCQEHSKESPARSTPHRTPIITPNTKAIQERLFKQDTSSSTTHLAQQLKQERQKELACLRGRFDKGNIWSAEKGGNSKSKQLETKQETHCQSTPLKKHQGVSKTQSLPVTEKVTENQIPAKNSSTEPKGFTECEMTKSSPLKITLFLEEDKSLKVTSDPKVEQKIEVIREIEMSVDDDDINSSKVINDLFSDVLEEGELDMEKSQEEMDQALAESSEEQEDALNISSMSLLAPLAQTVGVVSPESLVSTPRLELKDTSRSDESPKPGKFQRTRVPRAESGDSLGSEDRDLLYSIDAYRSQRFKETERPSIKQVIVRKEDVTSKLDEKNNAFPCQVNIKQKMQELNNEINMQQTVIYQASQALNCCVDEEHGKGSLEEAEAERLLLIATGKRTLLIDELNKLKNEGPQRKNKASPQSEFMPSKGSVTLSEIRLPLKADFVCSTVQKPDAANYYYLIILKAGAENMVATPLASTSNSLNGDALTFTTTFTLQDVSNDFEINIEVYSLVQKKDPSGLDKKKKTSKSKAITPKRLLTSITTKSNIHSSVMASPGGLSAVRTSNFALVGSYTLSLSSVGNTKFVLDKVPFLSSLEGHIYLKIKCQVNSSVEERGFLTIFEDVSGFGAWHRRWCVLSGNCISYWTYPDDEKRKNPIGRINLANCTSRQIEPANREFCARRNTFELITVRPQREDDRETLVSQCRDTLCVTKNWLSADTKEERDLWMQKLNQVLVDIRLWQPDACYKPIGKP
UniProt O00170, sequence (O00170 whole entry, looked up): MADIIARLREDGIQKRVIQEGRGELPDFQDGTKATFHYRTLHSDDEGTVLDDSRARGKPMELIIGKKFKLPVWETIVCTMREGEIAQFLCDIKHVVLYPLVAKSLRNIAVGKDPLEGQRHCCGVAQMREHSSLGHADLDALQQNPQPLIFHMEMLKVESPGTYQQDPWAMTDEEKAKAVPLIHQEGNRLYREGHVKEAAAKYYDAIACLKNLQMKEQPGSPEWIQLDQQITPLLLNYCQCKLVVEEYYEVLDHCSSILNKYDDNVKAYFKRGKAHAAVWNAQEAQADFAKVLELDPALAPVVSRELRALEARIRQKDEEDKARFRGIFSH
UniProt P17707, sequence (P17707 whole entry, looked up): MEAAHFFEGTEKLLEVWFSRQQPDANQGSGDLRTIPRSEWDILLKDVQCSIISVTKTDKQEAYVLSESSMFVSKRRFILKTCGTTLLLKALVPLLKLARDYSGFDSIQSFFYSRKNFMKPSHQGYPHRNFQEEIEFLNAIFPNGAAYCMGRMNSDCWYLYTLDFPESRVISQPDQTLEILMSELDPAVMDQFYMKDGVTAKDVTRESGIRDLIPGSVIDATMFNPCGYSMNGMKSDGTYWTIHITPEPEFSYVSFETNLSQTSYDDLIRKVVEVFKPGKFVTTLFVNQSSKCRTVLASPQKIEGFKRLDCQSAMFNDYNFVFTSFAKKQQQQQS

Target	log2 fold change (alvocidib)	log2 fold change (Tubastatin A)	log2 fold change [1]	log2 fold change (defactinib)	log2 fold change [2]	log2 fold change (encorafenib)	log2 fold change [3]	log2 fold change (alisertib)	log2 fold change [4]	log2 fold change (gefitinib)	log2 fold change (lapatinib)	log2 fold change (pictilisib)	log2 fold change (crizotinib)	log2 fold change [5]	log2 fold change (duvelisib)	log2 fold change (gandotinib)	log2 fold change (tozasertib)	log2 fold change (doramapimod)	log2 fold change (bafetinib)	log2 fold change [6]
AIMP1 isoform 2 (UniProt Q12904)	0.056	-0.118	0.01	0.018	0.028	-0.005	0.11	0.004	-0.009	-0.029	-0.019	-0.004	-0.05	0.023	0.007	-0.085	-0.008	-0.015	-0.041	-0.012
ANKRD27 (UniProt Q96NW4)	-0.056	-0.118	0.046	0.035	0.003	-0.007	0.103	-0.053	-0.087	0.03	0.025	-0.026	-0.095	-0.03	-0.025	0.049	0.002	-0.009	-0.059	0.022
ASPH (UniProt Q12797)	-0.012	0.018	-0.01	0.023	-0.006	0.018	-0.047	0.042	-0.025	-0.041	-0.035	-0.012	-0.025	0.048	-0.022	-0.04	0.037	0.008	0.029	0.005
ADRM1 (UniProt Q16186)	0.009	-0.064	-0.027	0.003	0.011	-0.033	0.118	0.032	-0.001	-0.009	-0.009	-0.012	-0.05	0.019	0.03	-0.014	-0.019	0.042	0.006	0.02
AMD1 (UniProt P17707)	-0.039	-0.084	0.071	-0.003	0.008	-0.08	-0.107	0.027	0.261	0.041	-0.125	0.056	0.035	-0.099	0.12	0.107	0.05	0.316	-0.07	0.048
AKT1 (UniProt P31749)	-0.002	-0.018	0.036	0.038	-0.05	0.084	0.093	0.019	0.003	-0.05	0.054	0.002	-0.049	-0.034	-0.008	-0.048	0	0.031	-0.044	0.033
AKR1C2 (UniProt P52895)	-0.06	0.061	-0.021	-0.05	-0.151	-0.012	0.018	0.002	0.004	-0.082	-0.012	-0.022	-0.059	-0.201	0.049	0.276 (active)	0.014	-0.011	0.108	0.18
AGO4 (UniProt Q9HCK5)	-0.013	-0.003	0.003	-0.027	-0.214 (active)	0.025	-0.092	-0.008	0.037	-0.015	0.013	-0.076	-0.01	-0.113	0.014	0.048	-0.001	-0.014	-0.004	0.002
AFF1 isoform 2 (UniProt P51825)	-0.157	0.052	0.076	0.083	0.004	-0.001	-0.033	-0.043	0.157	-0.323	-0.055	-0.063	0.005	-0.396 (active)	0.067	0.341	0.066	0.064	-0.04	0.696 (active)
ABCF3 (UniProt Q9NUQ8)	0.013	-0.172	0.029	-0.01	-0.01	-0.031	0.11	0.004	-0.003	-0.006	-0.019	0.006	-0.033	0.02	0.018	-0.075	0.063	0.011	-0.062	0.017
ALDH6A1 (UniProt Q02252)	-0.044	0.43 (active)	0.106	0.018	0.091	-0.015	0.103	0.086	0.061	0.098	-0.04	-0.028	-0.023	-0.032	0.073	-0.033	0.021	-0.017	0.122	-0.001
ANLN (UniProt Q9NQW6)	-0.037	-0.196	0.058	0.012	0.011	0.036	0.102	0.051	0.004	0.03	-0.007	0.004	-0.02	-0.037	-0.02	0.024	0.052	0.01	-0.038	0.028
ACTG1 (UniProt I3L4N8)	0.089	0.119	0.046	-0.142	-0.005	0.209	0	-0.198	-0.003	-0.115	-0.072	-0.209	-0.066	-0.039	0.13	-0.159	0.083	-0.065	-0.183	-0.096
ARMCX3 (UniProt Q9UH62)	0.022	-0.061	-0.018	0.017	0.026	-0.006	0.015	0.055	0.042	-0.053	-0.058	0.005	-0.076	0.078	0.064	-0.064	0.005	-0.003	-0.044	0.032
AIMP2 (UniProt Q13155)	0.037	-0.11	0.006	-0.01	-0.007	-0.02	0.093	0.011	-0.028	-0.088	-0.006	0.015	-0.047	0.05	-0.018	-0.12	0.041	0.029	-0.03	-0.032
AIP (UniProt O00170)	0.164	0.003	0.037	0.004	0.015	-0.008	0.043	-0.039	-0.002	-0.032	-0.004	-0.026	0.021	0.41 (active)	-0.031	-0.019	-0.012	-0.022	0.055	-0.043
